Experimental data from PubChem BioAssay (NCI).
About 83,000 compounds went through this panel and 20% of them were active in at least one assay; those are over-represented in the sample as a whole.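 Note: values are percent growth. 100 is the growth of untreated cells, values between 100 and 0 indicate rising inhibition; between -100 and 0 indicates cell death.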 Values without a mark were called inactive. The source made the active and inactive calls. The calls were made as follows: active = growth percent below 10; inactive = the rest.

The compounds below were run on HL-60(TB) leukemia (assay: NCI-60 one-dose screen, 48 h (100 = growth as untreated, 0 = no growth, -100 = all killed)). Conditions: 10 µM unless noted.
In the case of `COc1ccc2[nH]c(C(=O)OCc3ccc4cccc(O)c4n3)cc2c1`, the growth is reported as -36.8% (active).
`CC(C)(C)c1ccc(OCCOC(=O)CBr)cc1` gave a growth of 75.2%.
`NC(=O)c1ccccc1OCC(=O)Nc1ccc(Cl)c(Cl)c1` was tested, and the growth was 86.4%.
Compound `Oc1cc(Nc2ccnc3cc(Cl)ccc23)c2ncccc2c1` has a growth of 93.1%.
Compound `CC(=O)[C@H]1CC[C@H]2[C@@H]3CCC4=CC(=O)C=C[C@]4(C)[C@H]3CC[C@]12C` has a growth of 90.9%.
`NC(N)=N/N=C(\c1ccccc1)C(O)c1ccccc1` (stereo not given) gave a growth of 96.7%.
Compound `COC(=O)c1nc(=S)[nH]c(C(=O)OC)c1C(=O)c1ccc(OC)cc1` has a growth of 107%.
`O=C1c2ccccc2OC=C(c2ccccc2)N1CCCCNc1ccc(F)cc1` gave a growth of 45.3%.
Work on `O=C1c2ccccc2-c2cn(Cc3ccccc3)c3cccc(c23)C1c1cccnc1` (stereo not given) yielded a growth of 16.3%.
`O=c1[nH]c(-c2ccncc2)nc2sc3c(c12)CCCCCC3` gave a growth of 91.4%.
With `C=CCn1c(=O)c2cnc(Nc3ccc(N4CCN(C)CC4)cc3)nc2n1-c1cccc(C(C)(C)O)n1` the growth was -22.4% (active).
In the case of `O=C1c2ccccc2-c2c1c1cccnc1c(=O)n2C[C@H](O)CO`, the growth is reported as 48.8%.
`N#Cc1nc(-c2ccccc2)oc1S(=O)(=O)N1CCN(c2ccccc2)CC1` showed a growth of 75.6%.
`CC1c2ccccc2-c2ccccc2N1C` (stereo not given) showed a growth of 106%.
For `COc1ccc2cc(-c3cnc4nonc4n3)ccc2c1`, the growth was -12% (active).
For `ClC1=C2NC=NC2n2c(nnc2-c2ccc(Cl)cc2)N1` (stereo not given), the growth was 118%.
With `CC(=O)OC[C@]12CC[C@@H](C(=O)CBr)[C@@H]1[C@H]1CC[C@@H]3[C@@]4(C)CC[C@H](OC(C)=O)C(C)(C)[C@@H]4CC[C@@]3(C)[C@]1(C)CC2` the growth was 63.8%.
In the case of `COc1cc(C(=O)N/N=C/c2ccc(N(C)C)cc2)cc(OC)c1OC`, the growth is reported as -20% (active).
Compound `C[C@H](CCC[C@H](C)OS(=O)(=O)c1ccccc1)OS(=O)(=O)c1ccccc1` has a growth of 119%.
In the case of `O=C(COc1ccc(-c2nc3ccccc3[nH]2)cc1)N=Nc1c(O)[nH]c2ccccc12`, the growth is reported as 103%.
Compound `NS(=O)(=O)c1ccc(-n2ncc3c(N/N=C/c4ccccc4)ncnc32)cc1` has a growth of 83.1%.
With `ClC1=C(Cl)C(Cl)=C(Cl)C1=C/C=C/c1ccccc1` the growth was -45.5% (active).
`COc1ccc(-c2nnc(N3CCN(C(=O)CN4CCN(c5ccccc5)CC4)CC3)nc2-c2ccc(OC)cc2)cc1` was tested, and the growth was -58.6% (active).
Compound `O=C(NC1CCN(Cc2ccccc2)CC1)c1cc(-c2cccnc2)nc2ccc(Cl)cc12` has a growth of 73.9%.
For `O=c1nc2sc3nc4ccccc4cc3cc-2s1`, the growth was 99%.
With `CS(=O)(=O)Nc1cc(-c2ccc3ncnc(Nc4ccc(F)c(Cl)c4)c3c2)cnc1Cl` the growth was 1.75% (active).
With `O=C(Cc1ccc(/C=C/C(=O)c2ncc[nH]2)cc1)Nc1ccc(Br)cc1` the growth was 0.0282% (active).
For `CC1=C([Se]CC(OC(=O)[C@@H](CO)NC(=O)OC(C)(C)C)C(=O)NC(C)(C)C)C(=O)c2ccccc2C1=O` (stereo not given in full), the growth was -36.2% (active).
In the case of `COc1ccc(S(=O)(=O)Nc2c(/C=C\c3cc(OC)c(OC)c(OC)c3)ccc(OC)c2O)cc1`, the growth is reported as -42.3% (active).
In the case of `CC1(C)COB(OCC(C)(C)COB2OCC(C)(C)CO2)OC1`, the growth is reported as 101%.
With `C1=C(c2ccccc2)C(c2ccc(OCCN3CCCCC3)cc2)Oc2ccccc21` (stereo not given) the growth was 62.7%.
Compound `COc1cccc(/C=C/C(=O)/C=C(/C=C/c2cccc(OC)c2OC)OB(F)F)c1OC` has a growth of 26.1%.
`COc1cc(/C=C(\C#N)C(=O)c2ccccc2)ccc1OCc1ccccc1` was tested, and the growth was 103%.
`O=C(c1ccncc1)N1N=C(c2ccc(Cl)cc2)C[C@H]1c1cn(-c2ccccc2)nc1-c1ccccc1` was tested, and the growth was 107%.
For `O=C(O)CCCCSCCCCC(=O)O`, the growth was 97.8%.
With `CCN1C(=O)N(CC)C2C1NN=c1s/c(=C3\C(=O)N(CCc4ccccc4)c4ccccc43)c(=O)n12` (stereo not given) the growth was -46.1% (active).
In the case of `COc1ccc2[nH]c(-c3ccccc3)c(/C=C(\C#N)S(=O)(=O)c3ccccc3)c2c1`, the growth is reported as 1.53% (active).
Work on `C=CCOc1ccc(/C(O)=C2\C(=O)C(=O)N(c3nccs3)C2c2ccccc2F)cc1` (stereo not given) yielded a growth of 81.1%.
In the case of `COc1ccc(C(=O)O)cc1.[Ag]`, the growth is reported as -46% (active).
For `CC(C)[C@@H]1CC[C@]2(C(=O)NCCCCN=C(N)N)CC[C@]3(C)[C@H](CC[C@@H]4[C@@]5(C)CCC(=O)C(C)(C)[C@@H]5CC[C@]43C)[C@@H]12`, the growth was 13.5%.
